How the values were obtained:
Assay in all cases: DAPPL (digital affinity profiling via proximity ligation, sequencing); 10 mM Tris-HCl pH 7.5, 50 mM NaCl, 1 mM DTT, 4% glycerol, room temperature, 30 min; GST-TFs on glutathione beads, 16-mer random dsDNA library, 0.1% formaldehyde crosslink after washing; high values mean tight binding
FEV = target: T1, FEV (Homo sapiens, UniProt Q99581 1-238); conditions: protein: recombinant; tags: N-terminal GST; dsDNA, one strand shown
T1 sequence: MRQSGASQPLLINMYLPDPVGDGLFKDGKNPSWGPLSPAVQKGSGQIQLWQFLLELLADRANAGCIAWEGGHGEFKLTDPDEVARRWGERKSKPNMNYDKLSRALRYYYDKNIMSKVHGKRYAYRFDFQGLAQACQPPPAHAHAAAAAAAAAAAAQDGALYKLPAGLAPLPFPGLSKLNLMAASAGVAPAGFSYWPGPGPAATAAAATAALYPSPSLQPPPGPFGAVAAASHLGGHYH
Method in brief: (§1)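 In yeast, human transcription factors were expressed with a GST fusion, then pulled down on glutathione beads and given DNA barcodes. Pooled with a tag-only sample, they were exposed to 200 nmole of a 16-mer random double-stranded DNA library (Tris/NaCl/DTT/glycerol buffer, room temperature, 30 min), washed, crosslinked with 0.1% formaldehyde, proximity-ligated using BsaI/T4 ligase for 1 h at 37 °C, PCR-amplified and read on an Illumina NextSeq500. Each hexamer's frequency of reads for a factor, divided by the matching frequency for the tag-only sample, gives the binding signal.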

ETV5 = ETV5 (Homo sapiens, UniProt P41161 1-510); conditions: protein: recombinant; tags: N-terminal GST; dsDNA, one strand shown
Sequence of ETV5 (P41161 whole entry): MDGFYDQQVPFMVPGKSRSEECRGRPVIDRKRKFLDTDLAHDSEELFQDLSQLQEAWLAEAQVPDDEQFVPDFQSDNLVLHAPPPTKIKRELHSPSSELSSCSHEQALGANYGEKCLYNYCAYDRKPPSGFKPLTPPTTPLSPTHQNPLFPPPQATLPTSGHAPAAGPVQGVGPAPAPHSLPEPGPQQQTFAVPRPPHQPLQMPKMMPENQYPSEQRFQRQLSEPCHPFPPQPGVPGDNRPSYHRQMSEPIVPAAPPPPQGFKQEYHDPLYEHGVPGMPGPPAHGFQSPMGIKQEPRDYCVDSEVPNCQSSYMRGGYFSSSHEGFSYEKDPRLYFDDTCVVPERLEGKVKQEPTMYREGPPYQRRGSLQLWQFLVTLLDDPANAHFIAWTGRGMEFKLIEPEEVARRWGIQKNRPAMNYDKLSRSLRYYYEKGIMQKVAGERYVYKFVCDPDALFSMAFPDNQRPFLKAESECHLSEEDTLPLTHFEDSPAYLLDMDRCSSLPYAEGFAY
Method in brief: as §1

HSF1 = HSF1 (Homo sapiens, UniProt Q00613 1-529); conditions: protein: recombinant; tags: N-terminal GST; chain copies: 3; dsDNA, one strand shown
Sequence of HSF1 (Q00613 whole entry): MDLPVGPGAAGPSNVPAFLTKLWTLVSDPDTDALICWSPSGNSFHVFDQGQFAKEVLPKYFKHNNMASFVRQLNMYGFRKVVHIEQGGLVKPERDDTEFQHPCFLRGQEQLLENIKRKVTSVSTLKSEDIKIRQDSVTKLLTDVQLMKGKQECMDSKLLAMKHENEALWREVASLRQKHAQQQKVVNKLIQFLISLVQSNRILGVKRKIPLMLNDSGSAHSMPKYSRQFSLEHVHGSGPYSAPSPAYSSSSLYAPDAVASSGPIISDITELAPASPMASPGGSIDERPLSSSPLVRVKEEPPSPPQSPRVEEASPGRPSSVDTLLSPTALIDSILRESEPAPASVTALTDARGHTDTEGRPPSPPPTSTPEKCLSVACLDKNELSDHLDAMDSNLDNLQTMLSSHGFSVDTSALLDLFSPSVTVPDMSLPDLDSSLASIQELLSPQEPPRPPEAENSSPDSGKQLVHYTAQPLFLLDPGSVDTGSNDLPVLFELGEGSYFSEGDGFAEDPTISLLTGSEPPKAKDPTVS
Method in brief: as §1

SPIC = target: T2, SPIC (Homo sapiens, UniProt Q8N5J4 1-248); conditions: protein: recombinant; tags: N-terminal GST; dsDNA, one strand shown
T2 sequence: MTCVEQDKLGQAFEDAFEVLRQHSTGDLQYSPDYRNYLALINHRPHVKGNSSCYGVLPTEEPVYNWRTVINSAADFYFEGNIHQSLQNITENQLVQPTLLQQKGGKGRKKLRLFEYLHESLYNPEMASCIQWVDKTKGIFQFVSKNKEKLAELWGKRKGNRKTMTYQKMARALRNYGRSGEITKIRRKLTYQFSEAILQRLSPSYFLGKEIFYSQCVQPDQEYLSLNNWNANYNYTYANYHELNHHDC
Method in brief: as §1

ELF4 = ELF4 (Homo sapiens, UniProt Q99607 1-663); conditions: protein: recombinant; tags: N-terminal GST; dsDNA, one strand shown
Sequence of ELF4 (Q99607 whole entry): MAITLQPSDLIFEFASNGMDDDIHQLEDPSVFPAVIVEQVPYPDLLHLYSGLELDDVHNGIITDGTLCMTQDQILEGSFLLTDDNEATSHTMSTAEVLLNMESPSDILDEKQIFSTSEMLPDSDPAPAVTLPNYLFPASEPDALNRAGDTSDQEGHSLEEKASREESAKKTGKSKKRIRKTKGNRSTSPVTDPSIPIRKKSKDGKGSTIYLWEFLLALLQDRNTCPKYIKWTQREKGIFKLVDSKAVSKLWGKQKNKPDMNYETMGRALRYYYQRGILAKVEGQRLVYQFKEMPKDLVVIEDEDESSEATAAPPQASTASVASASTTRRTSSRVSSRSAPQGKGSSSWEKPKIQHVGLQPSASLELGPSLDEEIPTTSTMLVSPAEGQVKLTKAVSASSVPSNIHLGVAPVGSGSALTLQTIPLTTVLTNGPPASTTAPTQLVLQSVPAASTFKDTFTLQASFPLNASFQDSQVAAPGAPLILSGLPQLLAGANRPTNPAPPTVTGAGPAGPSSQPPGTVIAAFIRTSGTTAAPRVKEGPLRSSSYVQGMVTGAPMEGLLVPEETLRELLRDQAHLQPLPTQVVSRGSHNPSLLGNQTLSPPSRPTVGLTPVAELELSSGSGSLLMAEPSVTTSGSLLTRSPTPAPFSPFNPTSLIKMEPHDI
Method in brief: as §1

ELK4 = target: T3, ELK4 (Homo sapiens, UniProt P28324-2 1-405); conditions: protein: recombinant; tags: N-terminal GST; dsDNA, one strand shown
T3 sequence: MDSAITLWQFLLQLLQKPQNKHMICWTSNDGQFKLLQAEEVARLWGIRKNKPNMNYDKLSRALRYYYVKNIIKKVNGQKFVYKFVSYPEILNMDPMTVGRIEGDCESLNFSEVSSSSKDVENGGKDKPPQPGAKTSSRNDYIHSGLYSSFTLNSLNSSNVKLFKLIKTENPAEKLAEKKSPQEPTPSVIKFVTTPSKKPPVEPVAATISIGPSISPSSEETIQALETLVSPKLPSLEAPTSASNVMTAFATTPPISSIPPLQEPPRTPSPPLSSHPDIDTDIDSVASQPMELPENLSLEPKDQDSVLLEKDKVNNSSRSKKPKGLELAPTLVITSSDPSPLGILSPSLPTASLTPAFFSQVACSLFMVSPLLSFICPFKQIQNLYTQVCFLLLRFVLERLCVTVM
Method in brief: as §1

ETV2 = target: T4, ETV2 (Homo sapiens, UniProt O00321 1-342); conditions: protein: recombinant; tags: N-terminal GST; dsDNA, one strand shown
T4 sequence: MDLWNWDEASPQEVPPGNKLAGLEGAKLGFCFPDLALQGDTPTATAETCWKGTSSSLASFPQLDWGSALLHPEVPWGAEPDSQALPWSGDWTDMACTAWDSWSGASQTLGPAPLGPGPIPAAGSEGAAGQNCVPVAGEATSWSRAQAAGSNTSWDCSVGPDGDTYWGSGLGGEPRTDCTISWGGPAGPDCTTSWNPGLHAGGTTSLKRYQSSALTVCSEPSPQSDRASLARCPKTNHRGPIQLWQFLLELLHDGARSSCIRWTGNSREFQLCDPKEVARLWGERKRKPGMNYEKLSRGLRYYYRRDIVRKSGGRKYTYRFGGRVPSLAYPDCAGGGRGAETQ
Method in brief: as §1

ELF3 = target: T5, ELF3 (Homo sapiens, UniProt P78545 1-371); conditions: protein: recombinant; tags: N-terminal GST; dsDNA, one strand shown
T5 sequence: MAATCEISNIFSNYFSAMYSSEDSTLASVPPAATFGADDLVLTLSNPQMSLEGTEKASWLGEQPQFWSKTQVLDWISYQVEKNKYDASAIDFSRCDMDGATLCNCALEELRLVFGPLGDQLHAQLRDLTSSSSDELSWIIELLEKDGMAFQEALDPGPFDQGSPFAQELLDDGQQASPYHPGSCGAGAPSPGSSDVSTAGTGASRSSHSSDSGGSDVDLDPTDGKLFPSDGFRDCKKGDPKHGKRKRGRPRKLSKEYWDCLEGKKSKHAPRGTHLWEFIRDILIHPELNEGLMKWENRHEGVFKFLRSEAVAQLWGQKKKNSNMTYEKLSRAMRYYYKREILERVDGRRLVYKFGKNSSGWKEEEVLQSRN
Method in brief: as §1

CRX = CRX (Homo sapiens, UniProt O43186 1-299); conditions: protein: recombinant; tags: N-terminal GST; dsDNA, one strand shown
Sequence of CRX (O43186 whole entry): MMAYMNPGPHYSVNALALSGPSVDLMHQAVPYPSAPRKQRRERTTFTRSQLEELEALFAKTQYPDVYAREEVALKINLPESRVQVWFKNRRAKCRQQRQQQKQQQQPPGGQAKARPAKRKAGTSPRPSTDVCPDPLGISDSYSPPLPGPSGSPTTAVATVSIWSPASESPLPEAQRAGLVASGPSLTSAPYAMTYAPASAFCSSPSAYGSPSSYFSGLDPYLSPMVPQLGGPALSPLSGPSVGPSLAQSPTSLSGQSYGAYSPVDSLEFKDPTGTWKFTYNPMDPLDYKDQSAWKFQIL
Method in brief: as §1

ETV1 = ETV1 (Homo sapiens, UniProt P50549 1-477); conditions: protein: recombinant; tags: N-terminal GST; dsDNA, one strand shown
Sequence of ETV1 (P50549 whole entry): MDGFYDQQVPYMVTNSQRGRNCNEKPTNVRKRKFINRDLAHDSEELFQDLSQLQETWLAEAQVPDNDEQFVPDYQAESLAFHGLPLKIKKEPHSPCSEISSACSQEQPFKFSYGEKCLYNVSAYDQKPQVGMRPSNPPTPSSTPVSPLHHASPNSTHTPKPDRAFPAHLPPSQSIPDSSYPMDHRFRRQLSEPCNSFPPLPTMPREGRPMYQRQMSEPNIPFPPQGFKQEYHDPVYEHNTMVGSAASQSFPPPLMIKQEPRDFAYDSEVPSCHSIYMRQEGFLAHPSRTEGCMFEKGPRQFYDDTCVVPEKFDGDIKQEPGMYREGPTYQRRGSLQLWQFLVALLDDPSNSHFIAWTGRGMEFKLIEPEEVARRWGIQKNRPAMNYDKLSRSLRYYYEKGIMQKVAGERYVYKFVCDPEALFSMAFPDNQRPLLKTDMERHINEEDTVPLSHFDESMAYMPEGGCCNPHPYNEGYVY
Method in brief: as §1

ERF = target: T6, ERF (Homo sapiens, UniProt P50548 1-548); conditions: protein: recombinant; tags: N-terminal GST; dsDNA, one strand shown
T6 sequence: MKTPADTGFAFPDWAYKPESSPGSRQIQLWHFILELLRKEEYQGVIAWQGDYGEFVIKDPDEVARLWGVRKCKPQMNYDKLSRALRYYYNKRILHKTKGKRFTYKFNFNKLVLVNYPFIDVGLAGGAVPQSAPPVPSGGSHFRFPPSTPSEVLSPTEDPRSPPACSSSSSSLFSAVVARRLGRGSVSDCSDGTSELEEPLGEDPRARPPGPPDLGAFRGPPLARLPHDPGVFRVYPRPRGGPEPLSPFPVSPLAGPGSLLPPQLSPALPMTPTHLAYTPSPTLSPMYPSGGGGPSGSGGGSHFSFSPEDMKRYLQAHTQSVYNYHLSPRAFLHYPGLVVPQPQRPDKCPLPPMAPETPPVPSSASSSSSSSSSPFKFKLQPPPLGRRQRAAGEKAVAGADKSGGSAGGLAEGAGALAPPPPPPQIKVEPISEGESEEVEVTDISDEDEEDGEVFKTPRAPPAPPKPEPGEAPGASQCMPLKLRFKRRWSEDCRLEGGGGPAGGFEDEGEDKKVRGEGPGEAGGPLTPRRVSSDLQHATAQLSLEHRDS
Method in brief: as §1

ETV3L = target: T7, ETV3L (Homo sapiens, UniProt Q6ZN32 1-361); conditions: protein: recombinant; tags: N-terminal GST; dsDNA, one strand shown
T7 sequence: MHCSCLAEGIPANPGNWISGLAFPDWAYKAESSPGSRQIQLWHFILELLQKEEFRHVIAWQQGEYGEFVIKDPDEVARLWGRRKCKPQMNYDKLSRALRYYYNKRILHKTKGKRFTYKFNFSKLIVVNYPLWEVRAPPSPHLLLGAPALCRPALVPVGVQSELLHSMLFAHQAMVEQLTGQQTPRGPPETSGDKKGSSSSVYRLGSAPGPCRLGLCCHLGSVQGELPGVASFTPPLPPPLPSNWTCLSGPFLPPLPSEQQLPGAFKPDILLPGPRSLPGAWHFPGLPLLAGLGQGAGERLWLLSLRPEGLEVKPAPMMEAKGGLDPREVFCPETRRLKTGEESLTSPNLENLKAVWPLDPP
Method in brief: as §1

ETS2 = target: T8, ETS2 (Homo sapiens, UniProt P15036 1-469); conditions: protein: recombinant; tags: N-terminal GST; dsDNA, one strand shown
T8 sequence: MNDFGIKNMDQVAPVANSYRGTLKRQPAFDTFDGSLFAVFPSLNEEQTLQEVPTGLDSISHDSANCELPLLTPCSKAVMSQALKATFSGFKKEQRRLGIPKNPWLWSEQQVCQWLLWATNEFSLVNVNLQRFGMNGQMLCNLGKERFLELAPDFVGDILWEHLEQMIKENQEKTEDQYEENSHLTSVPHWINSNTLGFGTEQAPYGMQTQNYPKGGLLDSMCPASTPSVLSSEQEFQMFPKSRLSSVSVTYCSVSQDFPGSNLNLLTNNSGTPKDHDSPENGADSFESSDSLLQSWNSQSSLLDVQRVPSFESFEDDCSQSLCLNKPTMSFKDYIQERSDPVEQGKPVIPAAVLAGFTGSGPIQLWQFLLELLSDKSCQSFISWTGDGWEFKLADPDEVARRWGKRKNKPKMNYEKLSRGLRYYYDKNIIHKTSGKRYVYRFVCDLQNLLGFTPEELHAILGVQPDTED
Method in brief: as §1

SPDEF = target: T9, SPDEF (Homo sapiens, UniProt O95238 1-335); conditions: protein: recombinant; tags: N-terminal GST; dsDNA, one strand shown
T9 sequence: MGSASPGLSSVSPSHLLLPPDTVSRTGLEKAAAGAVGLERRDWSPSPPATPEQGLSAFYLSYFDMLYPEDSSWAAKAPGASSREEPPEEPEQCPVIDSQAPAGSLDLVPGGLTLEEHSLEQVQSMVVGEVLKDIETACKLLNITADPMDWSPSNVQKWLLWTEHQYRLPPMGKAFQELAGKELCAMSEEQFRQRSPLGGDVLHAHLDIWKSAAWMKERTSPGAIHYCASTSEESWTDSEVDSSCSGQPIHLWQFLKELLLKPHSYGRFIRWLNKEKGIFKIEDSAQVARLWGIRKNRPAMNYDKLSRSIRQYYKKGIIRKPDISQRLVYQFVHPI
Method in brief: as §1

ETV7 = target: T10, ETV7 (Homo sapiens, UniProt Q9Y603 1-341); conditions: protein: recombinant; tags: N-terminal GST; dsDNA, one strand shown
T10 sequence: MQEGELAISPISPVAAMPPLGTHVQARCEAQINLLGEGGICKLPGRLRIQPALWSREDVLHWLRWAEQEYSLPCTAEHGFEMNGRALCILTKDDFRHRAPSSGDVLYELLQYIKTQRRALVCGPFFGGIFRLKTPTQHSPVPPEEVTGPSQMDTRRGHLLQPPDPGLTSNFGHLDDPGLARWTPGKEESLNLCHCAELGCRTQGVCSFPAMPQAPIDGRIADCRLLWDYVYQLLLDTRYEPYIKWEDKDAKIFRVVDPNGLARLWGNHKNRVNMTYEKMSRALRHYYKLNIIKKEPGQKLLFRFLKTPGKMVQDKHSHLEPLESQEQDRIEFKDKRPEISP
Method in brief: as §1

ELF5 = target: T11, ELF5 (Homo sapiens, UniProt Q9UKW6-2 1-255); conditions: protein: recombinant; tags: N-terminal GST; dsDNA, one strand shown
T11 sequence: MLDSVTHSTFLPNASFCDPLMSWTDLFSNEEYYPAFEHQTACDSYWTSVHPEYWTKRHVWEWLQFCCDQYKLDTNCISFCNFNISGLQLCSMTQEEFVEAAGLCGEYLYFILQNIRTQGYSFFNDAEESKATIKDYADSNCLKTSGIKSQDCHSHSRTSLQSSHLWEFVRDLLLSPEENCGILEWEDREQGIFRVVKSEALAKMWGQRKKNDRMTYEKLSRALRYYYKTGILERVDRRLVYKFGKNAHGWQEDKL
Method in brief: as §1

ETV3 = target: T12, ETV3 (Homo sapiens, UniProt P41162-2 1-143); conditions: protein: recombinant; tags: N-terminal GST; dsDNA, one strand shown
T12 sequence: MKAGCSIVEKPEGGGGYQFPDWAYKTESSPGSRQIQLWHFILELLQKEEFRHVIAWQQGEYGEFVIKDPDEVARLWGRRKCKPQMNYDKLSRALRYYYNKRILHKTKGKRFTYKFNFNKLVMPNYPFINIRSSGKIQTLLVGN
Method in brief: as §1

ETV6 = ETV6 (Homo sapiens, UniProt P41212 1-452); conditions: protein: recombinant; tags: N-terminal GST; dsDNA, one strand shown
Sequence of ETV6 (P41212 whole entry): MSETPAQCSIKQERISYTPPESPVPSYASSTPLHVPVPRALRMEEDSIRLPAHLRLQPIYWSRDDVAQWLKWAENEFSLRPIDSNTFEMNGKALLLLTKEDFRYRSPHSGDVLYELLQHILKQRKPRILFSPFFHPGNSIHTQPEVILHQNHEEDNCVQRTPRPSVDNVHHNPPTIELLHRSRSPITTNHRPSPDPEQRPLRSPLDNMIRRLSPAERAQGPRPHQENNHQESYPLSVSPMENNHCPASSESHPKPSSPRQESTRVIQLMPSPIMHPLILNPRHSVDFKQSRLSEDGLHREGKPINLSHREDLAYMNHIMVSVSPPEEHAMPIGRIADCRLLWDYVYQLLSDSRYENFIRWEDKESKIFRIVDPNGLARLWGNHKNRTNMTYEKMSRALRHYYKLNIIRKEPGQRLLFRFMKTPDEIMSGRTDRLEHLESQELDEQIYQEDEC
Method in brief: as §1

Sequence: ATCCCG
- binding signal (FEV): 1.35 fold enrichment (6-mer frequency, TF over GST control)
- binding signal (ETV5): 1.43 fold enrichment (6-mer frequency, TF over GST control)
- binding signal (HSF1): 1.58 fold enrichment (6-mer frequency, TF over GST control)
- binding signal (SPIC): 1.39 fold enrichment (6-mer frequency, TF over GST control)
- binding signal (ELF4): 1.4 fold enrichment (6-mer frequency, TF over GST control)
- binding signal (ELK4): 1.37 fold enrichment (6-mer frequency, TF over GST control)
- binding signal (ETV2): 1.28 fold enrichment (6-mer frequency, TF over GST control)
- binding signal (ELF3): 1.37 fold enrichment (6-mer frequency, TF over GST control)
- binding signal (CRX): 1.67 fold enrichment (6-mer frequency, TF over GST control)
- binding signal (ETV1): 1.44 fold enrichment (6-mer frequency, TF over GST control)
- binding signal (ERF): 1.4 fold enrichment (6-mer frequency, TF over GST control)
- binding signal (ETV3L): 1.33 fold enrichment (6-mer frequency, TF over GST control)
- binding signal (ETS2): 1.44 fold enrichment (6-mer frequency, TF over GST control)
- binding signal (SPDEF): 1.71 fold enrichment (6-mer frequency, TF over GST control)
- binding signal (ETV7): 1.27 fold enrichment (6-mer frequency, TF over GST control)
- binding signal (ELF5): 1.7 fold enrichment (6-mer frequency, TF over GST control)
- binding signal (ETV3): 1.41 fold enrichment (6-mer frequency, TF over GST control)
- binding signal (ETV6): 1.52 fold enrichment (6-mer frequency, TF over GST control)

From article PMC7862700, “An all-to-all approach to the identification of sequence-specific readers for epigenetic DNA modifications on cytosine”
